Assay results as given in PubChem BioAssay (EPA / NIEHS).
Active and inactive are the calls of the source. The calls were made as follows: active = hit-call score of the fitted dose curve at least 0.9, where 1 is the maximum; inactive = score below 0.9.

Assay: APR_HepG2_MicrotubuleCSK_72hr: Apredica 72-hour HepG2 Assay for Microtubule CSK Stabilty (AID 2282919)
Conditions: HepG2 microtubule cytoskeleton, high-content imaging, actives raise or lower the signal
Method: APR_HepG2_72hr is a cell-based, multiplexed-readout assay that uses HepG2, a human liver cell line, with measurements taken at 72 hours after chemical dosing in a 384-well plate.APR_HepG2_MicrotubuleCSK_72hr is one of 10 assay component(s) measured or calculated from the APR_HepG2_72hr assay. It is designed to make measurements of protein conformation, a form of conformation reporter, as detected with fluorescence intensity signals by HCS Fluorescent Imaging technology.Data from the assay component APR_HepG2_MicrotubuleCSK_72hr was analyzed into 1 assay endpoint. This assay endpoint, APR_HepG2_MicrotubuleCSK_72hr, was analyzed with bidirectional fitting relative to DMSO as the negative control and baseline of activity. Using a type of conformation reporter, measures of protein for gain or loss-of-signal activity can be used to understand the signaling at the cellular-level. Furthermore, this assay endpoint can be referred to as a primary readout, because this assay has produced multiple assay endpoints where this one serves a signaling function. To generalize the intended target to other relatable targets, this assay endpoint is annotated to the cell morphology intended target family, where the subfamily is cell conformation.
Cells were treated with dimethyl sulfoxide (DMSO) as a solvent control at a final concentration of 0.5% v/v or with compounds in DMSO with a resulting final DMSO concentration of 0.5% v/v. Compound treatment was done at concentrations of 0.39, 0.78, 1.56, 3.12, 6.24, 12.5, 25, 50, 100, and 200 uM in duplicate on each plate. Cells were treated with compounds for 1, 24, or 72 hr. Carbonyl […] m-chloro-phenylhydrazone (CCCP) and taxol were used as positive controls for mitochondrial function and cytoskeletal stability, respectively; DMSO served as the negative control for this experiment. Cells were fixed by the direct addition of 50 uL formaldehyde in Hank's Balanced Salt Solution (HBSS) to a final concentration of 3.7%. After incubation in the fixation medium for 30 min at room temperature (293-298 K), cells were rinsed twice with HBSS and treated with cell permeabilization buffer (16 uL of 0.5% Triton X-100) for 10 min at room temperature (293-298 K) before labeling. For mitochondrial membrane potential and mitochondrial measurements, pre-fixed cells were incubated with 50 uL of MitoTracker Red CMXRos (Invitrogen) at a concentration of 250 nM for 30 min before fixation. In the remaining cases, post-fixed cells were labeled by incubation with a multiplexed mixture of primary antibodies in HBSS for 60 min at room temperature (293-298 K) to detect immunoreactivity of c-Jun (1:500), phospho-histone H3 (1:100), phospho-histone H2A.x (1:200), p53 (1:400), alpha-tubulin (1:200) and Hoechst 33342 (2 ug/mL). Cells were labeled for multiplexed imaging on two separate plates: a) Hoechst 33342, MitoTracker Red, phospho-histone H3, and alpha-tubulin, and b) Hoechst 33342, phospho-histone H2A.x, and c-Jun. A final rinse with HBSS (50 uL) was performed before analysis. The primary and secondary antibodies for the proteins were phospho-histone H3 (rabbit anti-phospho-histone H3 and FITC-donkey anti-rabbit IgG), phospho-histone H2A.x (mouse anti-phospho-histone H2A.x and FITC-donkey anti-mouse IgG), c-Jun (rabbit anti-phospho-c-Jun and Cy3-donkey anti-rabbit IgG), p53 (sheep anti-p53 and Cy5-donkey anti-sheep IgG), alpha-tubulin (mouse anti-alpha-tubulin and Cy5-donkey anti-mouse IgG). These antibodies are available as the CellCiphr HepG2 assay kit (Millipore).Digital images of each well were captured using a Cellomics ArrayScan VTI (Thermo Scientific Cellomics) (0.8 NA objective, 0.63x optical coupler, and XF-93 filter set) at 20x magnification. The images were acquired using the autofocus feature of the ArrayScan instrument, which entails the following steps. First, the camera focuses on channel 1 (Hoechst 33342), where nuclei are identified. Second, a Z offset of 1 um is used for capturing mitochondria (MitoTracker Red). […]

Compound	AC50	outcome
ClC1=C(Cl)C2(Cl)C3C(Cl)C(Cl)CC3C1(Cl)C2(Cl)Cl (centres undefined)	98.6 µM (active)	–
CN(C)C(=O)Cl	–	inactive
O=[N+]([O-])c1ccc(Cl)c(Cl)c1	–	inactive
Nc1cc2c3c(c1)C(c1ccccc1)=N[C@@H](NC(=O)c1cccnc1)C(=O)N3CC2	–	inactive
ClC(Cl)c1ccccc1	–	inactive
Nc1ccc(Cl)cc1	–	inactive
[N-]=[N+]=[N-]	–	inactive
CC(Cl)(Cl)C(=O)O	–	inactive
O=P(Oc1ccccc1)(Oc1ccccc1)Oc1ccccc1	79.4 µM (active)	–
CCOC(=O)c1ccccc1C(=O)OCC	–	inactive
CCN(CC)c1ccccc1	–	inactive
Nc1ccc2ccccc2c1	–	inactive
O=C(O)C(Cl)Cl	–	inactive
c1nc[nH]n1	–	inactive
Cc1cccc(N)c1	–	inactive
CCCN(CCC)c1c([N+](=O)[O-])cc(C(C)C)cc1[N+](=O)[O-]	41.2 µM (active)	–
CCCCN(CCCC)N=O	–	inactive
CCC1(c2ccccc2)C(=O)N=C(O)NC1=O (centres undefined)	–	inactive
CCOP(=S)(OCC)SCSCC	–	inactive
OCC1CO1 (centres undefined)	–	inactive

Compound	AC50	outcome
CC(Cc1ccc(OCC(=O)O)cc1)NCC(O)c1csc(C(F)(F)F)n1 (centres undefined)	–	inactive
CCOS(=O)(=O)OCC	–	inactive
CCCCCCCc1ccc(O)cc1	–	inactive
c1ccc2c(c1)Nc1ccccc1S2	–	inactive
c1ccc(OP(Oc2ccccc2)Oc2ccccc2)cc1	–	inactive
CCC(C)(C)c1ccc(O)cc1	–	inactive
COCCOCCO	–	inactive
CSC(C)(C)C=NO	–	inactive
CC(C)(C)OOC(C)(C)C	–	inactive
CCOP(=S)(Oc1ccc([N+](=O)[O-])cc1)c1ccccc1 (centres undefined)	–	inactive
Cc1ccc([N+](=O)[O-])cc1C	–	inactive
CCCCN(CCCC)SN(C)C(=O)Oc1cccc2c1OC(C)(C)C2	97.1 µM (active)	–
ClC(Cl)(Cl)c1ccccc1	–	inactive
O=[N+]([O-])c1ccccc1	–	inactive
CCOc1ccc(C(C)(C)COCc2cccc(Oc3ccccc3)c2)cc1	–	inactive
CCCCc1ccccc1	–	inactive
Cc1ccc(N)cc1N	–	inactive
O=P1(N(CCCl)CCCl)NCCCO1 (centres undefined)	–	inactive
CCNc1nc(Cl)nc(NC(C)(C)C)n1	–	inactive
